Assay results reported in PubChem BioAssay (NCATS).
Values without a mark were called inactive. Results filed as inconclusive are left out. The source made the active and inactive calls. Unless noted, calls come from the whole dose curve; as a rule, active = well fitted curve in the direction sought with a large enough effect; inconclusive = small, poorly fitted or top-dose-only effect, or another doubt; inactive = no such curve, though single readings can be large; an effect the other way counts as inactive or inconclusive.

What was measured:
[1] = molecular target: Lysosomal acid glucosylceramidase (Homo sapiens) (UniProt P04062); test: Glucocerebrosidase-p2 (AID 348; in the data active = potency below about 10 µM; note: potency is the fitted concentration of half-maximal effect); conditions: purified GBA, blue fluorogenic substrate, 40 min
Lysosomal acid glucosylceramidase (Homo sapiens), sequence (P04062 whole entry, looked up): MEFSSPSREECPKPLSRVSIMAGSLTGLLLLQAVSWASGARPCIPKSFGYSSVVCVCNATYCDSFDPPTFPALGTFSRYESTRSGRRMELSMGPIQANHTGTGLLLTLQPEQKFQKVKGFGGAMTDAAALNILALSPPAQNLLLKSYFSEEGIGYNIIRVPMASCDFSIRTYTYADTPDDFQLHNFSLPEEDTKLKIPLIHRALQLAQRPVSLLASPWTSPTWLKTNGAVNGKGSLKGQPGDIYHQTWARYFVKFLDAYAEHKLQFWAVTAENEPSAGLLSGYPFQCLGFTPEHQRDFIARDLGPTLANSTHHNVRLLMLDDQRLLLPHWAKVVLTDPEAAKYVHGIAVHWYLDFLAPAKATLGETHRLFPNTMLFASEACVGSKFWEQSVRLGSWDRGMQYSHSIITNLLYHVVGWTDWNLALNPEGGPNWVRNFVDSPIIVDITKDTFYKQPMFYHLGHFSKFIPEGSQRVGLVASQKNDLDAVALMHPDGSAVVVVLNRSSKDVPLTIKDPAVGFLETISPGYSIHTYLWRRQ
Outline: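 Compounds titrated from 0.6 nM upwards against 0.2 nM enzyme in pH 5.9 citric acid/KH2PO4, taurocholate, tween-20; blue fluorogenic substrate 80 uM, 40 min room temperature, stopped and read Ex 365/Em 440 for AC50.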

[2] = AP1 Signaling Pathway (AID 357; active = well fitted curve in either direction with a large enough effect, not every such curve was filed as active;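 note: ME-180 reporter cells stimulated with EGF at its EC50 level; % is set by controls: 0 for no effect and ±100 for the full control effect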); conditions: ME-180 AP-1-bla reporter, EGF-induced, beta-lactamase ratio, 5 h; at 7.69 µM (top of the series) unless noted
Outline: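 A ratiometric CCF4 readout (405 nm excitation; 460 and 530 nm emission) quantified AP-1-driven beta-lactamase in ME-180 cells after 5 h with compound and EC50 EGF; AC50 values were derived for activators and inhibitors.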

[3] = molecular target: Cytochrome P450 1A2 (Homo sapiens) (UniProt P05177); test: p450-cyp1a2 (AID 410; calls by dose curve; note: potency is the fitted concentration of half-maximal effect); conditions: recombinant CYP1A2, luciferin-ME demethylation, luminescence; series mostly up to 57 µM
Cytochrome P450 1A2 (Homo sapiens), sequence (P05177 whole entry, looked up): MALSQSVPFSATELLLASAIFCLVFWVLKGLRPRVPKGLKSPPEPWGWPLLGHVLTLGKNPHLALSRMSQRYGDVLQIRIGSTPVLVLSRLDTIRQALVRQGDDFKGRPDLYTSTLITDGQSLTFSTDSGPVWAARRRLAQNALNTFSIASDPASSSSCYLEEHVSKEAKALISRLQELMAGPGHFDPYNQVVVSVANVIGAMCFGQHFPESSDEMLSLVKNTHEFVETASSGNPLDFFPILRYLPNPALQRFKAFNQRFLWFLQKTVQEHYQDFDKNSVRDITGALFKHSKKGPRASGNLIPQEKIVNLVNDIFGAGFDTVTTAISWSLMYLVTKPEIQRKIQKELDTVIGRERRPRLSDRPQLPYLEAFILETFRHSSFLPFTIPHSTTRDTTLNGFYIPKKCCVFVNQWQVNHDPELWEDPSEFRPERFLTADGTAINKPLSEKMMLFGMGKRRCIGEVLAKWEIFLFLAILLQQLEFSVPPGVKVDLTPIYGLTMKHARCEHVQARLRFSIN
Outline: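 20nM CYP1A2 with 100uM Luciferin-ME (at Km) in 100mM KPO4; compound preincubated 10 min, NADPH regeneration added, 60 min at room temperature. Luciferin quantified by luminescence after detection reagent; normalized to 57 uM furafylline.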

[4] = NFAT Signaling Pathway (AID 444; active = well fitted curve in either direction with a large enough effect, not every such curve was filed as active;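 note: carbachol stimulus at about its EC50 of 1 µM final; % is set by controls: 0 for no effect and ±100 for the full control effect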); conditions: Jurkat NFAT-bla M1, carbachol, beta-lactamase ratio, 5 h; at 7.69 µM (top of the series) unless noted
Outline: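 Jurkat cells carrying an NFAT-driven β-lactamase reporter and co-transfected muscarinic M1 receptor were treated with compound plus carbachol (1 uM final, an EC50 level) for 5 h at 37 °C. CCF4 loading followed for 1 h at RT; 460/530 nm ratio gave %activity.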

[5] = Stat Signaling Pathway (AID 446; active = well fitted curve in either direction with a large enough effect, not every such curve was filed as active;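 note: ME-180 cervical cancer cells given 40 pM IL-6 alongside compound; SIE-controlled beta-lactamase reporter measured as 460/530 nm FRET emission ratio; % is set by controls: 0 for no effect and ±100 for the full control effect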); conditions: ME-180 SIE beta-lactamase reporter, IL-6 stimulated, 5 h; at 7.69 µM (top of the series) unless noted
Outline: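 Reporter line: ME-180 cervical carcinoma, SIE-beta-lactamase. Treatment: compound with 40 pM IL-6, 5 hrs, 37 C, in low-serum OPTI-MEM with 10 mM HEPES pH 7.3. Detection: 460/530 nm fluorescence.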

[6] = molecular target: Glucocorticoid receptor (Homo sapiens) (UniProt P04150); test: GR-GFP Redistribution (AID 450;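 active = compounds whose dose series gives a full or clear partial fitted curve of increased nuclear translocation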; note: potency is the fitted concentration of half-maximal effect); conditions: U2OS GR-GFP nuclear translocation, laser cytometry, 2 h
Glucocorticoid receptor (Homo sapiens), sequence (P04150 whole entry, looked up, the tested form may be a part): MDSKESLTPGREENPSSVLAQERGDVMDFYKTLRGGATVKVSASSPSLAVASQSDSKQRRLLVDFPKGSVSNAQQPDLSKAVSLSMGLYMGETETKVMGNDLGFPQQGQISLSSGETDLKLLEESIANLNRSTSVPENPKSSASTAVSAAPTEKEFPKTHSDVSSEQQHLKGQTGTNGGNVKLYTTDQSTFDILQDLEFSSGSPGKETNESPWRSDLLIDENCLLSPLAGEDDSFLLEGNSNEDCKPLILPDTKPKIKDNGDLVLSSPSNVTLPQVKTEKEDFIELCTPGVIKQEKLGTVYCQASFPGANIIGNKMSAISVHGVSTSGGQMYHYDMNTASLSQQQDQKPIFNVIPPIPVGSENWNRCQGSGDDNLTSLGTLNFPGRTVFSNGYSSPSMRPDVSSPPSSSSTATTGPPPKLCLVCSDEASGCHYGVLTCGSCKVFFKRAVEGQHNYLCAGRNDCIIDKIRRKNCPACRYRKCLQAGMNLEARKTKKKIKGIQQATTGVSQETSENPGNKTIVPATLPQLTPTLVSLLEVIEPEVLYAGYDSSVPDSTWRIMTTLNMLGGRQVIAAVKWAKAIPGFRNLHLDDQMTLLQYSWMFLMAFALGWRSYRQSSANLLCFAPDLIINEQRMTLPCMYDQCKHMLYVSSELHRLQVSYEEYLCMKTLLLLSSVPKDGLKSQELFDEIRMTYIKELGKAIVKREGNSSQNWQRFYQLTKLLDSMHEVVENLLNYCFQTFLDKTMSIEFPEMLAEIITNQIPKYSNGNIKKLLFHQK

[7] = molecular target: Glucocorticoid receptor (Homo sapiens) (UniProt P04150); test: GR-EFC Redistribution (AID 451; calls by dose curve; note: potency is the fitted concentration of half-maximal effect); conditions: CHO-K1 GR-EFC translocation, beta-gal luminescence, 2 h
Outline: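 CHO-K1 cells stably expressing nuclear-localized β-gal enzyme acceptor and GR fused C-terminally to the enzyme donor fragment; ligand-driven nuclear translocation restores β-gal by complementation. Compounds titrated up to 46 uM final, 2 h at 37 °C; luminescence read.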

[8] = molecular target: Mitogen-activated protein kinase 10 (Mus musculus) (UniProt Q61831); test: JNK3 AlphaScreen Assay (AID 530; active = well fitted curve in either direction with a large enough effect, not every such curve was filed as active;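 note: kinase came from lysate of stimulated human HepG2 cells; signal reports phosphorylation of biotinylated GST-cJun 1-79 at Ser73 with 10 µM ATP; % is set by controls: 0 for no effect and ±100 for the full control effect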); conditions: JNK3 lysate, c-Jun phosphorylation; series mostly up to 57.1 µM
Outline: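 Inhibitors reduce antibody binding to phosphorylated biotin-cJun, lowering AlphaScreen luminescence. Lysates from HepG2 cells pre-activated by IL-1beta plus TNF-alpha supplied JNK3; compounds were titrated.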

[9] = molecular target: Cytochrome P450 3A4 (Homo sapiens) (UniProt P08684); test: qHTS Assay for Activators of Cytochrome P450 3A4 (AID 885); conditions: recombinant CYP3A4, Luciferin-PPXE luminescence, 60 min; series mostly up to 57.1 µM; note: nearly all actives have a fitted effect of over 65% in size
Cytochrome P450 3A4 (Homo sapiens), sequence (P08684 whole entry, looked up): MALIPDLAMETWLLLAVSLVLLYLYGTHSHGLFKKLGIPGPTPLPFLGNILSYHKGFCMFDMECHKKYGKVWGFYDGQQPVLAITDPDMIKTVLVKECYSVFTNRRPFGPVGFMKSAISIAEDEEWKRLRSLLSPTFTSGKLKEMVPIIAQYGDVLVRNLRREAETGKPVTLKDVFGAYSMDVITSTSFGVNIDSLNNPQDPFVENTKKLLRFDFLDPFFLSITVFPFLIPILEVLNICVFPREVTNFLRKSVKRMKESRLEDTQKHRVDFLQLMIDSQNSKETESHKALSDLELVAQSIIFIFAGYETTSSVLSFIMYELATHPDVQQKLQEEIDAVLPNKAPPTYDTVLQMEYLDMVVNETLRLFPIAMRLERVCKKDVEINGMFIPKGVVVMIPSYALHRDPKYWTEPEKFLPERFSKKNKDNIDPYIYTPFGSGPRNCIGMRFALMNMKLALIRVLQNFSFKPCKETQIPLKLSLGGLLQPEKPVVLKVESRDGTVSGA
Outline: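 Signal was normalized against complete inhibition by 57 uM ketoconazole. The reaction used 20nM CYP3A4 with 25uM Luciferin-PPXE, 10-min compound preincubation and a 60-min NADPH-supported step at RT.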

[10] = molecular target: Dual specificity protein kinase CLK4 (Homo sapiens) (UniProt Q9HAZ1); test: qHTS Assay for Inhibitors of CDC-like Kinase 4 (Kinase-Glo Assay) (AID 1770); conditions: recombinant Clk4, Kinase-Glo ATP depletion luminescence; series mostly up to 66.7 µM; note: nearly all actives have a fitted effect of over 65% in size; note: potency is the fitted concentration of half-maximal effect
Dual specificity protein kinase CLK4 (Homo sapiens), sequence (Q9HAZ1 whole entry, looked up): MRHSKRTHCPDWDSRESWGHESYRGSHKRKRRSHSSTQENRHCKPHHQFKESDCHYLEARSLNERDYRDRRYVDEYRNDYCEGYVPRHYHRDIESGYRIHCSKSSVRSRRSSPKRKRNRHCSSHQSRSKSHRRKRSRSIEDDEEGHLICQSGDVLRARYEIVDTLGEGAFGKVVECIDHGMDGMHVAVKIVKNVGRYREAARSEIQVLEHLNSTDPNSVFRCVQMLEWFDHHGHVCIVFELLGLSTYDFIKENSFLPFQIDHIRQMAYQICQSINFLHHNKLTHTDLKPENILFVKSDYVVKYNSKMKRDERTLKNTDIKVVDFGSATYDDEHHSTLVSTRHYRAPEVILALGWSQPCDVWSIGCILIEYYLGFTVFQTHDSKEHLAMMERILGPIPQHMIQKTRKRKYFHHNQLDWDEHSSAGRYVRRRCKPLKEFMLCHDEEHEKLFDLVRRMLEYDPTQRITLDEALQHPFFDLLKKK
Outline: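 Recombinant human Clk4 (25 nM) phosphorylated RS repeat peptide (100 uM) with 1 uM ATP in Tris pH 7.5/MgCl2/EGTA/DTT/Triton buffer for 4.5 h at room temperature. Residual ATP was quantified by Kinase-Glo luciferase luminescence.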

[11] = molecular target: Dual specificity protein kinase CLK4 (Homo sapiens) (UniProt Q9HAZ1); test: qHTS Assay for Inhibitors of CDC-like Kinase 4 (ADP-Glo Assay) (AID 1771); conditions: recombinant CLK4, ADP-Glo luminescence; series mostly up to 80 µM; note: nearly all actives have a fitted effect of over 70% in size; note: potency is the fitted concentration of half-maximal effect
Outline: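 25 nM Clk4 with 100 uM RS repeat peptide and 1 uM ATP (final) in buffer with 2 mM MgCl2, 0.5 mM EGTA, 2.5 mM DTT, 0.01% Triton X-100; 1 h at room temperature; ADP-Glo luminescence for ADP formed.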

[12] = Primary qHTS for small molecule stabilizers of the endoplasmic reticulum resident proteome: Secreted ER Calcium Modulated Protein (SERCaMP) assay (AID 1508630); conditions: SH-SY5Y GLuc-SERCaMP (Gaussia luciferase released on ER calcium loss) secretion, thapsigargin, luminescence; series mostly up to 38.4 µM; note: % is set by controls: 0 for no effect and ±100 for the full control effect
Outline: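 GLuc-SERCaMP-expressing SH-SY5Y cells, pretreated 16 h with compound, are challenged with thapsigargin to empty ER calcium stores; after 4 h, coelenterazine is added directly to the medium and luminescence is imaged.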

[13] = molecular target: 3',5'-cyclic-AMP phosphodiesterase 4B (Homo sapiens) (UniProt Q07343); test: qHTS Assay for Inhibitors of PDE-IV (AID 607; active = well fitted activation curve with a large enough effect in the main read-out, with a control signal flat, not every such curve was filed as active; note: % of control where 0% means no effect); conditions: HEK293 ACTOne CNG channel cells, membrane potential fluorescence; series mostly up to 22.9 µM
3',5'-cyclic-AMP phosphodiesterase 4B (Homo sapiens), sequence (Q07343 whole entry, looked up): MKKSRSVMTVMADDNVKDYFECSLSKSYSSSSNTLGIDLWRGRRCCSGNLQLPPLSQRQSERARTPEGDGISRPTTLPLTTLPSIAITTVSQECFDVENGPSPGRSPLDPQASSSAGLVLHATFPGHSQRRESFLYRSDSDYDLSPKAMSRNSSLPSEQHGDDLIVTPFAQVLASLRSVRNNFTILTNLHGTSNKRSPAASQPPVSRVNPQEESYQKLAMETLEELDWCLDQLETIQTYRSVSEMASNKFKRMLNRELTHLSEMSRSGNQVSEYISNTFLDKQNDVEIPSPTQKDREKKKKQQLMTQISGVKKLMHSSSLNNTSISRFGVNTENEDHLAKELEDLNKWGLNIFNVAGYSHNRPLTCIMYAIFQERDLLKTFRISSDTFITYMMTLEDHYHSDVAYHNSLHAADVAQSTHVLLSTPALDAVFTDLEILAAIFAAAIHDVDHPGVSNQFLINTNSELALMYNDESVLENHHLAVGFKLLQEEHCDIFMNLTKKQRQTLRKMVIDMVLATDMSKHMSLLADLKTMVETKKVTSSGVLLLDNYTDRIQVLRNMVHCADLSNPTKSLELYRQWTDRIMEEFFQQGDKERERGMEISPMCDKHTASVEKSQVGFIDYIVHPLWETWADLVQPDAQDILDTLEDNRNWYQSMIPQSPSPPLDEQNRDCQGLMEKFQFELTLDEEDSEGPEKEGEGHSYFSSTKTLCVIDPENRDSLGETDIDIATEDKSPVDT
Outline: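 Cell-based read-out of cAMP via a modified cyclic nucleotide-gated channel and membrane potential dye (535/590 nm) in HEK293 cells expressing PDE4 endogenously. Compounds tested up to 22.9 uM final; 100 uM RO 20-1724 reference.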

[14] = molecular target: Cytochrome P450 3A4 (Homo sapiens) (UniProt P08684); test: qHTS Assay for Inhibitors and Substrates of Cytochrome P450 3A4 (AID 884); conditions: recombinant CYP3A4, Luciferin-PPXE luminescence; series mostly up to 57.1 µM; note: potency is the fitted concentration of half-maximal effect; nearly all actives have a fitted effect of over 50% in size
Outline: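 20 nM human CYP3A4 with 25 uM Luciferin-PPXE (at KM) in 200 mM KPO4, preincubated 10 min with compound; NADPH regeneration started a 60 min RT reaction. Luciferin detected by luminescence, normalized to 57 uM ketoconazole as full inhibition.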

[15] = molecular target: Ubiquitin carboxyl-terminal hydrolase 1 (Homo sapiens) (UniProt O94782); test: Inhibitors of USP1/UAF1: Pilot qHTS (AID 504865); conditions: purified USP1/UAF1, Ub-rhodamine cleavage fluorescence; series mostly up to 54.9 µM;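 note: rhodamine fluorescence freed from ubiquitin-rhodamine substrate followed over time; top concentration of the series differs between compounds; % is set by controls: 0 for no effect and ±100 for the full control effect; nearly all actives have a fitted effect of over 35% in size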
Ubiquitin carboxyl-terminal hydrolase 1 (Homo sapiens), sequence (O94782 whole entry, looked up): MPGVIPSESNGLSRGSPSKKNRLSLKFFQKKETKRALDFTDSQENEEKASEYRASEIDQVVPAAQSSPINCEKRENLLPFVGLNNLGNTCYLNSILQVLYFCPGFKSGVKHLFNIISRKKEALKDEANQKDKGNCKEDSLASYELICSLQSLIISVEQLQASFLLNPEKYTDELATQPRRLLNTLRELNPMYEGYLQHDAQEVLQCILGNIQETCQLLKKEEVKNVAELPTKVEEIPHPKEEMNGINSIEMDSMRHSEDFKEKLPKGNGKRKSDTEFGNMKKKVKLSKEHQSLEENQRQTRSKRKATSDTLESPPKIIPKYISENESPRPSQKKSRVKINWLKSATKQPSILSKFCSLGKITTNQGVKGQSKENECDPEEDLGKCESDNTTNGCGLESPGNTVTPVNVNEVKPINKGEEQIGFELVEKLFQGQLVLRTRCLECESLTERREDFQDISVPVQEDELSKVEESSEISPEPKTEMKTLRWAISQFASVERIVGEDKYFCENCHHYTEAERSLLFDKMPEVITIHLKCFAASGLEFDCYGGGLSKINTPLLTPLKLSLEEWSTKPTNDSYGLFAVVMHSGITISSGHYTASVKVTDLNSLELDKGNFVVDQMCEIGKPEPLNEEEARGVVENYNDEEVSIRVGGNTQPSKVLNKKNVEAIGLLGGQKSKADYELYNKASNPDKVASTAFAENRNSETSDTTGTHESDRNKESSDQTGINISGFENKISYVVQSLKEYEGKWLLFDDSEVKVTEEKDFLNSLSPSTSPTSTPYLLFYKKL
Outline: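 USP1/UAF1 complex (1nM) preincubated with compound 15 min at room temperature, then Ub-Rho substrate (150nM final) added. Fluorescence read kinetically at 480/540 nm, 6 reads every 60 seconds. Buffer: 50mM HEPES pH 7.8, 0.5mM EDTA, 0.1 mg/ml BSA, 1mM TCEP, 0.01% Tween-20.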

[16] = molecular target: Dual specificity protein kinase CLK4 (Homo sapiens) (UniProt Q9HAZ1); test: qHTS Assay for Inhibitors of CDC-like Kinase 4 (ADP-FP Assay) (AID 1795); conditions: Transcreener ADP fluorescence polarization; series mostly up to 50 µM; note: % is set by controls: 0 for no effect and ±100 for the full control effect; nearly all actives have a fitted effect of over 60% in size
Outline: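 Recombinant human Clk4 (6.25 nM) phosphorylated RS repeat peptide (100 uM) with 1 uM ATP in Tris pH 7.5/MgCl2/EGTA/DTT/Triton buffer for one hour. ADP was quantified by Transcreener competitive fluorescence polarization against an ADP calibration curve.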

[17] = molecular target: Cytochrome P450 2C9 (Homo sapiens) (UniProt P11712); test: qHTS Assay for Inhibitors and Substrates of Cytochrome P450 2C9 (AID 883); conditions: recombinant CYP2C9, luciferin-H luminescence, 60 min; series mostly up to 57.1 µM; note: % is set by controls: 0 for no effect and ±100 for the full control effect; nearly all actives have a fitted effect of over 60% in size
Cytochrome P450 2C9 (Homo sapiens), sequence (P11712 whole entry, looked up): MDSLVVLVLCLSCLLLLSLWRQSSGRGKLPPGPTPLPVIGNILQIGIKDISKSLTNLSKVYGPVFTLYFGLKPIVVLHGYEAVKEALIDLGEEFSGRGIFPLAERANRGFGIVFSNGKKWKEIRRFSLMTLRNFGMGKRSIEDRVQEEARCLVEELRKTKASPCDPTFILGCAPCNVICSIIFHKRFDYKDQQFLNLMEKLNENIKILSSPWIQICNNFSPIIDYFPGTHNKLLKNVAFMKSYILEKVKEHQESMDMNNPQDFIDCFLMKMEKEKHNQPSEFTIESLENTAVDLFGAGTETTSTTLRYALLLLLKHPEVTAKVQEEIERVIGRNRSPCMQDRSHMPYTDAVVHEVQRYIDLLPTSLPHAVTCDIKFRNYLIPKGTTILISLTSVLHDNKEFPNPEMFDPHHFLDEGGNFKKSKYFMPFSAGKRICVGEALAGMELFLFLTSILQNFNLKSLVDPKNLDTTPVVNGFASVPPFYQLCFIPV
Outline: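 A luminogenic readout tracked human CYP2C9 (10nM) converting deoxyluciferin (100uM, at KM) in 25mM KPO4 during 60 min at 37C with regenerated NADPH. Values normalized to 57uM sulphaphenazole as complete inhibition.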

SMILES | Potency [1] | activity change, negative = inhibition [2] [%] | Potency [3] | activity change, negative = inhibition [4] [%] | activity, negative = inhibition [5] [%] | Potency [6] [µM] | Potency [7] [µM] | Potency [8] | Potency [9] | Potency [10] | Potency [11] | outcome [12] | Potency [13] | Potency [14] | Potency [15] | Potency [16] | activity change, negative = inhibition [17]
Cc1noc(C)c1-c1nccc(NCc2cccs2)n1 | > 11.4 µM | 3.65 | 0.501 µM (active) | -16.6 | 2.65 | > 46 | > 46 | inactive | inactive | 22.4 µM (active) | 35.5 µM (active) | inactive | – | – | – | – | –
CN(C)c1ccc(-c2ccc3ncnc(NC4CC4)c3c2)cc1 | > 11.4 µM | – | 0.2 µM (active) | -2.46 | -20.9 | > 46 | > 46 | inactive | inactive | 3.55 µM (active) | 7.94 µM (active) | inactive | inactive | 3.16 µM (active) | inactive | – | –
CCNc1ncc2nc(C)c(=O)n(C[C@H]3CCCO3)c2n1 | > 11.4 µM | 3.27 | 3.98 µM (active) | -7.96 | -8.96 | > 9.22 | > 46 | inactive | – | inactive | – | inactive | inactive | – | inactive | inactive | –
COc1cccc(-c2nccc(NCCc3c[nH]c4ccc(OC)cc34)n2)c1 | 6.96 µM (active) | – | – | -15.8 | -25.8 | – | > 46 | inactive | – | 25.1 µM (active) | 28.2 µM (active) | inactive | – | – | inactive | – | –
CCNc1ncc2nc(-c3ccc(Cl)cc3)c(=O)n(-c3ccc(OC)cc3)c2n1 | > 11.4 µM | – | – | – | – | > 9.22 | > 46 | – | – | inactive | inactive | inactive | inactive | – | inactive | – | –
Cc1noc(C)c1-c1nccc(NC2CC2)n1 | > 11.4 µM | 13.6 | 0.1 µM (active) | 19.7 | 1.49 | > 46 | > 46 | inactive | inactive | inactive | – | inactive | inactive | 2.51 µM (active) | inactive | inactive | 3.44% [at 2.29 µM]
N#Cc1ccccc1-c1ccc2ncnc(NCc3ccccc3)c2c1 | > 11.4 µM | -20.7 | – | 16.5 | 27.7 | > 46 | > 46 | inactive | – | 5.01 µM (active) | 7.94 µM (active) | inactive | – | – | – | – | –
COc1ccc2[nH]cc(CCNc3ccnc(-c4ccccc4Cl)n3)c2c1 | – | -9.46 | 0.398 µM (active) | 5.21 | -20.6 | > 46 | > 46 | – | inactive | 22.4 µM (active) | 22.4 µM (active) | inactive | inactive | 2 µM (active) | inactive | – | –
N#CCCn1c(=O)cnc2cnc(Oc3cccc(Cl)c3)nc21 | – | 5.43 | – | -14 | -4.72 | > 9.22 | > 46 | inactive | – | inactive | inactive | inactive | inactive | – | inactive | – | –
